From PubChem BioAssay (NCI)
Compounds without any hit were thinned out: in the full panel of roughly 79,000, 15% have a hit. A number with no mark means an inactive call. Activity calls are given as the source filed them. Cut-off read from the data, not from the text of the source: active = growth inhibition above about 70%; inactive = the rest.

Columns and labels:
[1] = NCI Yeast Anticancer Drug Screen. Data for the rad50 strain (AID 155);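 note: 0% = growth of vehicle-only cultures of the same strain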; conditions: S. cerevisiae rad50 strain growth inhibition; at 50.0 µM; active compounds read high
Procedure, shortened: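 Compounds were tested on a yeast strain with an engineered DNA damage repair alteration; the reported value is growth inhibition normalised to vehicle treatment.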

[2] = NCI Yeast Anticancer Drug Screen. Data for the mec2-1 strain (AID 157); conditions: S. cerevisiae mec2-1 strain, at 50.0 µM, active compounds read high
Procedure, shortened: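 Test agents were screened against the mec2-1 yeast strain, with defined DNA repair or cell cycle alteration. Growth was scored as inhibition against vehicle-only controls.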

[3] = NCI Yeast Anticancer Drug Screen. Data for the sgs1 mgt1 strain (AID 161);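 note: 0% = growth of cultures given vehicle only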; conditions: S. cerevisiae sgs1 mgt1 strain, at 50.0 µM, active compounds read high
Procedure, shortened: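 Read-out: growth inhibition vs vehicle controls. Cells: mutant yeast strain deficient in DNA damage repair.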

[4] = NCI Yeast Anticancer Drug Screen. Data for the cln2 rad14 strain (AID 165);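 note: 0% = growth equal to vehicle treated cultures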; conditions: S. cerevisiae cln2 rad14 strain, at 50.0 µM, active compounds read high
Procedure, shortened: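 Growth of compound-exposed yeast (cln2 rad14 genotype) measured and expressed as inhibition relative to vehicle.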

[5] = NCI Yeast Anticancer Drug Screen. Data for the bub3 strain (AID 167); conditions: S. cerevisiae bub3 mutant strain, at 50.0 µM, active compounds read high
Procedure, shortened: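 Growth of a checkpoint-deficient yeast mutant is measured after compound exposure. Values represent inhibition relative to vehicle.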

[6] = NCI Yeast Anticancer Drug Screen. Data for the mlh1 rad18 strain (AID 175); conditions: S. cerevisiae mlh1 rad18 strain growth inhibition; at 50.0 µM; active compounds read high
Procedure, shortened: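 In this whole-cell yeast screen, a strain with altered DNA damage repair is challenged with compound, and its growth is measured against matched vehicle-treated controls.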

Row | SMILES | growth inhibition [1] | growth inhibition [2] | growth inhibition [3] | growth inhibition [4] | growth inhibition [5] | growth inhibition [6]
1 | Nc1nc(Cl)nc(Cl)n1 | -53.7% | -59.5% | -33% | 3.75% | -52.4% | -12.2%
2 | S=c1[nH]ncc(SCc2ccccc2)c1SCc1ccccc1 | 2.95% | 2.85% | -8.05% | -15.1% | 7.1% | 7.55%
3 | CN(C)c1nc(Cl)nc2nc(Cl)[nH]c12 | -10.9% | 3.15% | 13.2% | 0.8% | -3.2% | 11.9%
4 | CC(C=O)C1CCCCC1 (configuration not stated) | 9.15% | 10.1% | 0.6% | 7.4% | 8.95% | 5.6%
5 | CCCC(N)C(=O)NC(Cc1c[nH]c2ccccc12)C(=O)O (configuration not stated) | -23.9% | -6.65% | -12% | -0.3% | 0.9% | 2.05%
6 | CN(C)C=Nc1ccc2[nH]c3ccccc3c2c1 | -25.4% | -13.1% | -16.2% | 14.3% | 22.9% | 21.4%
7 | Cc1ccc(NC(=S)NC(=O)c2cccc([N+](=O)[O-])c2)cc1C | 1.8% | 15.5% | 14.5% | -26.7% | 0.6% | 11.7%
8 | CCc1ccccc1NC(=O)CCc1nc(=S)[nH][nH]1 | -24.8% | 9.6% | 2.9% | 32.4% | 20.1% | 6.15%
9 | COc1cccc(N=Nc2c(-c3ccccc3)nn(C(=S)S)c2C)c1 | -2.6% | 0.6% | 17.6% | -192% | 19.3% | 20.6%
10 | CNC(=S)SSSC(=S)NC | 13.1% | -1.9% | 1.8% | 2.55% | -10.3% | 5.55%
11 | CC1=CC2C3C(=O)NC(=O)C3C1C1C3C(=O)NC(=O)C3C21 (configuration not stated) | -25% | -3.9% | 1.2% | -18.6% | 2.45% | 16.4%
12 | CC1(C)CN2C(c3ccccc3)=NN(c3ccccc3)C2(C)C1 (configuration not stated) | -5.85% | -18.4% | 20.9% | -23.1% | 50.4% | 6.15%
13 | CCO/C=N/c1oc(-c2ccccc2)nc1C#N | 4.6% | 4.95% | -4.85% | -38.1% | -12.1% | 1.1%
14 | COc1cc(Cl)ccc1NC(=O)Oc1ccc(C=O)cc1OC | 3.8% | 10.2% | 6.75% | 9.85% | 17.9% | 10.8%
15 | COc1ccc(C(=O)NC(=S)Nc2cccc([N+](=O)[O-])c2)cc1 | -7.3% | 29.9% | 35.5% | -21.6% | 24.6% | 27.7%
16 | CCCCNCC(=O)O[C@]1(CC)C(=O)OCc2c1cc1n(c2=O)Cc2cc3ccccc3nc2-1 | 78% (active) | 66.8% | 49.5% | 28.8% | 40.2% | 62.2%
17 | O=C1O[C@@H](c2ccc3c(c2)OCO3)C2C(=O)O[C@@H](c3ccc4c(c3)OCO4)C12 (some centres not stated) | 13.5% | 8.95% | -8.15% | 19.4% | 2.6% | 21.7%
18 | O=C(NO)Nc1ccc(Cl)cc1 | 12.2% | 8.7% | 2.95% | -2.15% | -9.2% | 1.65%
19 | O=C(COc1ccc(Cl)c(Cl)c1)NCc1cccc([N+](=O)[O-])c1 | 4.9% | -15.8% | -8.4% | 2.2% | 14.9% | 34%
20 | CC(=O)C(C)CO (configuration not stated) | 14.2% | -21.1% | 5.5% | 8.55% | 9.2% | 13.7%
21 | Cc1c(-c2ccccc2)nnn1-c1ccc(F)c(Cl)c1 | -16.4% | -27.1% | -8.75% | -10.4% | 6.95% | -12.4%

Row | SMILES | growth inhibition [1] | growth inhibition [2] | growth inhibition [3] | growth inhibition [4] | growth inhibition [5] | growth inhibition [6]
22 | O=C(c1ccccc1)c1ccc2[nH]ccc(=O)c2c1 | -4.7% | 0.5% | -3.7% | -31.1% | -7.85% | 4.3%
23 | Nc1c(OCc2ccccc2)cccc1C(=O)O | -7.1% | -9.5% | 10.9% | -47.5% | -40.5% | -12.2%
24 | Cn1c(=O)cnc2c3ccccc3ccc21 | 22.8% | 5.15% | 23.6% | 15.8% | 18.4% | 19.6%
25 | N#C/C(=C\c1cccc(N)c1)c1ccccc1 | 45.4% | 57.9% | 73.7% (active) | 30.1% | 88% (active) | 80% (active)
26 | CCN(CC)C(=O)C1CC=CCC1C(=O)O (configuration not stated) | 41.3% | 19.3% | 23.9% | -38.5% | 1.85% | 30.1%
27 | Cc1ccc(NC(=O)Nc2cccc(Cl)c2C)cc1C | 3.75% | 11.5% | 12.8% | -1.85% | 8.45% | -15.9%
28 | CCN(CC)C1CS(=O)(=O)OC2=C1CSCC2 (configuration not stated) | -2.4% | 19.1% | 11.3% | 3.75% | 4.35% | -31.5%
29 | CC1COC(C(=O)O)(c2ccccc2)O1 (configuration not stated) | -1.05% | -3.55% | -2.1% | -17.6% | -0.35% | 6.7%
30 | Cc1cc(NC(=S)Nc2ccccc2)c(NC(=S)Nc2ccccc2)cc1C | 2.1% | -25.2% | 1.55% | 6.7% | 3.2% | 3.2%
31 | CCC(C)C=O (configuration not stated) | 3.9% | -6.3% | -9.2% | 2.2% | 10.4% | -8.3%
32 | CC(=O)Nc1ccc2nc(C)cc(Cl)c2c1 | 25.5% | -3.45% | 9.4% | -8.8% | 6.55% | 4.35%
33 | CNC(=O)C1CCC(=O)N1CN(C(C)=O)c1ccccc1 (configuration not stated) | 3.85% | 13.9% | -12.9% | 13.7% | -13.9% | -63.5%
34 | Nn1nc2ccccc2n1 | -0.15% | 0.2% | -11.1% | 1.6% | 0.75% | 1.45%
35 | COc1cc(/C=C/c2ccnnc2)cc(OC)c1OC | -9.2% | 15.3% | 16.8% | -0.35% | 15.3% | -34.6%
36 | O=CNNC(=O)CN1C(=O)c2ccccc2C1=O | 3.3% | -0.45% | 3.4% | 17.8% | -3.35% | -6.65%
37 | CCOCN1COCN(C)C1=O | 8.1% | -6.55% | -6.45% | 13.3% | 20.1% | 3.95%
38 | O[C@H]1[C@H]2c3cc4c(cc3CN3CCC(C[C@@H]1O)[C@H]23)OCO4 (some centres not stated) | 3.05% | -6.5% | 9.65% | 20.3% | 3.4% | 9.3%
39 | O=[N+]([O-])c1ccc2nc(-c3ccccn3)c(-c3ccccn3)nc2c1 | 43.9% | 18.4% | 42.6% | 18.1% | 47.5% | 41%
40 | CC(=O)Nc1ccc(NC(=O)C2CC3C=CC2C3)cc1 (configuration not stated) | 7.55% | -11% | -33% | 3.1% | -10.7% | 23.2%
41 | CCc1nnc2sc(=S)[nH]n12 | -7.65% | -14.6% | -15.8% | -7.4% | 2.45% | -12.9%
42 | COc1ccc2nc(C)cc(N=[N+]=[N-])c2c1 | -34.6% | 1.45% | -16.5% | -46.5% | 8.55% | 10.6%
